The values that follow come from PubChem BioAssay AID687014 (The Scripps Research Institute Molecular Screening Center, 2013).

Each structure is given as a SMILES string. About 6,800 (1.8%) of roughly 370,000 compounds were called active. This is one part of a sample in which actives are shown more often than they occur. A number with no mark means an inactive call.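 How the source made its calls: active means activation above a cutoff set at the mean of all screened compounds plus 3 SD (cut at about 10% in these data); inactive means the rest.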

The experiment concerns Nuclear hormone receptor DAF-12 (Heterodera glycines), GAL4 fusion. The experiment in a line: H. glycines DAF-12 receptor agonists, primary screen, cell-based, luminescence, HEK293, GAL4 fusion, UAS-luciferase (AID 687014).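 Further: 0% = DMSO wells and 100% = sodium butyrate wells.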 Conditions: HEK293 GAL4-hgDAF12 UAS-luciferase reporter, agonist luminescence; at 6.8 µM; hits give high values; normalized to butyrate control. For orientation: In a reporter assay the amount or activity of a reporter protein is the signal.
Regarding `COC(=O)C[C@H]1C=C[C@@H](NS(=O)(=O)c2ccc(C)cc2)[C@@H](CO)O1`, the activation was 3.19%.

Turning to `Cc1ccc(SCCSc2ncccn2)cc1`, the activation is 17.8% (active).

For the compound `Cc1ccc(OCCOc2cccc(/C=N/NC(N)=O)c2)cc1`, the activation was 5.18%.

Take `Cc1c(C(C)c2ccccc2O)[nH]c2ccccc12` (centres undefined): the activation is 2.99%.

`Cc1ccc(Cc2c(-c3ccc(C)cc3)nc3c4ccccc4ccn23)cc1`: the activation was 0.89%.

Consider `COC(=O)[C@]12C[C@H](CC(=O)NCCc3ccccc3OC)C(=O)N(Cc3ccccc3)C1=C[C@H](C(C)C)O[C@@H]2C1CC1`, for which the activation was -1.92%.

In the case of `Cc1cccc(NC(=S)NC(=O)c2ccc(Br)o2)c1`, the activation was 15.4% (active).

On to `CCCCCCc1cc2cc(-c3nnc(-c4cccc(OC)c4)o3)c(=O)oc2cc1O`, for which the activation is 4.05%.

In the case of `O=C(CN1CCN(c2ccc(O)cc2)CC1)Nc1ccc(-c2ccccc2)cc1`, the activation is 0.81%.

As for `COC(=O)[C@]12C[C@H](CC(=O)NCc3ccccc3)C(=O)N(CCC3=CCCCC3)C1=C[C@H](C(C)C)O[C@@H]2C1CC1`, the activation is 2%.

As to `O=C(N/N=C/c1ccc(O)c(O)c1)C1c2ccccc2Oc2ccccc21`, the activation was -0.99%.

In the case of `CC[C@H](C)[C@H]1CNC(=O)C(=O)N1CC1CCN(CCc2ccc(OC)c(OC)c2)CC1`, the activation is -1.21%.

With `C#CCCN([C@H](C(=O)OC)C(C)C)S(=O)(=O)c1ccc(F)cc1Br`, the activation was 2.22%.

Consider `Cc1ccc(CN2CCCCC(NC(=O)C3CCCCC3)C2=O)cc1` (centres undefined), for which the activation was -1.5%.

Regarding `Nc1ncnc2c1ncn2[C@@H]1O[C@H](C(=O)N[C@@H](CCc2ccccc2)C(=O)N2CCCN(Cc3cccs3)CC2)[C@@H](O)[C@H]1O`, the activation was 1.83%.

For the compound `COC(=O)[C@]12C[C@H](CC(=O)NCc3cccc4ccccc34)C(=O)N(CCc3ccc(OC)c(OC)c3)C1=C[C@H](C1CCCC1)O[C@@H]2C`, the activation was -1.01%.

For `COc1ccc(NCc2nnc(SCc3ccccc3)n2-c2ccc(OC)cc2)cc1`, the activation is 1.53%.

As for `c1coc(CCNc2ncnc3ccc(-c4ccc5c(c4)OCO5)cc23)c1`, the activation is -2.33%.

As to `CCOC(=O)N1CCN(S(=O)(=O)c2ccc(C(=O)Nc3ccc(F)cc3F)cc2)CC1`, the activation was 3.94%.

For `C=CCc1c(C)nc2cc(-c3ccccc3)[nH]n2c1=O`, the activation is 11.2% (active).

As for `CCOC(=O)[C@@]12CN(C(=O)OC(C)(C)C)CC=C1N(Cc1ccc(OC)cc1)C(=O)[C@H]2CC(=O)NCc1ccc(OC)c(OC)c1`, the activation is -0.18%.

`Clc1ccc2nc(CSc3ccccc3)cn2c1`: the activation was 15.8% (active).

Consider `COc1ccc(/C(N)=N/OC(=O)Oc2ccccc2)cc1`, for which the activation is 1.76%.

As to `CC(=O)Nc1ccc(NC(=O)c2ccc3c(c2)C(=O)N(c2ccccc2C)C3=O)cc1`, the activation is 0.55%.

`N/C(=N\OC(=O)CC1CCCCC1)c1ccccc1`: the activation is 0.73%.

Turning to `Nc1ncnc2c1ncn2[C@@H]1O[C@H](C(=O)N[C@@H](CCc2ccccc2)C(=O)NCC(=O)N2CCOCC2)[C@@H](O)[C@H]1O`, the activation is 1.87%.

As to `O=C(CCCOc1ccccc1)NNC(=O)c1ccc(Cl)cc1`, the activation is -0.32%.

As to `CC(=O)N1CCCN(C2=Nc3ccccc3Sc3ccccc32)CC1`, the activation was -3.68%.

Turning to `C[N+](C)(C)CCNC(=O)c1c[nH]c2ccccc12`, the activation is 0.11%.

Consider `CN1C(=O)C2CC(O)C(SC3CC4C(=O)N(C)C(=O)C4CC3O)CC2C1=O` (centres undefined), for which the activation was -0.94%.

On to `Cc1ccc(S(=O)(=O)N(NC2=NS(=O)(=O)c3ccccc32)C(=O)c2ccccc2)cc1`, for which the activation is 0.43%.

`C[C@@H]1COc2cccc(N3CCCC3)c2S(=O)(=O)N1C`: the activation is 2.34%.

Take `CS(=O)(=O)N(CC(=O)NC1CCCC1)Cc1ccc(F)cc1`: the activation is -0.56%.

For `CC[C@H](NC(=O)[C@H](Cc1ccccc1)NC(=O)[C@H]1O[C@@H](n2cnc3c(=O)[nH]c(N)nc32)[C@H](O)[C@@H]1O)c1ccccc1`, the activation was -0.43%.

Take `CC1CCN(c2ccc(C(=O)O)cc2NS(=O)(=O)c2ccc(Br)s2)CC1`: the activation was -3.43%.

As to `CCOC(=O)C1CCCN(C(=O)c2cc(-c3cccs3)oc2C)CC1` (centres undefined), the activation was -2.05%.

Take `Cc1ccc(N)cc1CN1CCN(c2ncc(Cc3ccccc3)cn2)CC1`: the activation is 0.77%.

For the compound `O=C(c1cccc(C(F)(F)F)c1)N1CC[C@H]2[C@H](CCCN2Cc2cc(F)cc(F)c2)C1`, the activation was 1.35%.

For `CC(=O)Nc1cnc(-c2ccc(O)cc2C)cn1`, the activation is 0.71%.

With `C[C@H](C(=O)N(C)c1ccccc1)[C@@H](O)c1ccc2ccccc2c1`, the activation was -1.62%.

On to `C[C@H](CO)N1C[C@H](C)[C@@H](CN(C)C(=O)Nc2ccccc2F)OCc2cn(nn2)CCCC1=O`, for which the activation was 4.8%.

For the compound `Clc1ccc(-n2c(SC/C=C/c3ccccc3)nnc2-c2ccco2)cc1`, the activation was -0.13%.

On to `CCOC(=O)[C@]12CCCC3=C1N(CCC3)C(=O)[C@@H](CC(=O)NCC13CC4CC(CC(C4)C1)C3)C2`, for which the activation is 0.11%.

With `COc1ccc(Cn2ccc3ccc(-c4ccc5ccn(Cc6ccccc6C)c5c4)cc32)cc1`, the activation is 8.22%.

Consider `Cc1cc(C)c2nc(NC(=O)C3CCCO3)sc2c1` (centres undefined), for which the activation is 11.9% (active).

Regarding `Cc1ccc(-c2nc3ccccc3[nH]2)cc1N`, the activation is 12.8% (active).

With `c1ccc(CN=C2Nc3ccccc3CS2)nc1`, the activation is 15% (active).

In the case of `Cc1cc(Cl)ccc1-c1nc(NCCN(C)C)nc2ccsc12`, the activation is 1.09%.

`COc1ccc(Sc2ccc(NC(=O)c3cccc(Cl)c3)cc2C#N)cc1`: the activation is 0.58%.

On to `O=C(NC1CCCC1)c1cc(-c2ccccc2)on1`, for which the activation was 36.2% (active).

Regarding `COc1ccc(/C(N)=N/OC(=O)CCCc2ccccc2)cc1`, the activation is -0.4%.

`COc1ccc(OC)c(CNC(=O)CCc2nc(-c3cccs3)no2)c1`: the activation was -2.24%.

As for `CCc1ccccc1S(=O)(=O)Cc1ccc(C(=O)NCCc2ccccc2)o1`, the activation is -1.29%.

As to `COc1cccc(CNCc2ccc3c(c2)OCO3)c1`, the activation was -0.87%.

Turning to `O=[N+]([O-])c1cc(S(=O)(=O)N2CCCC2)ccc1NN=C1CCCC1`, the activation was 15.3% (active).

With `COC(=O)c1cc(S(=O)(=O)N2CCN(C(=O)C3CCCO3)CC2)cn1C` (centres undefined), the activation is -0.48%.

Regarding `Cc1ccc(-c2nc(-c3ccncc3)no2)c(C)c1`, the activation was 12.5% (active).

As to `Cc1ccc(S(=O)(=O)N2C[C@@H](C)[C@]3(C2)[C@H](O)[C@H](OC(=O)NCc2ccccc2)C[C@H]2C(=O)N(c4ccccc4)C(=O)[C@H]23)cc1`, the activation is -0.54%.

In the case of `O=C(CCCCCN1C(=O)C2C3C=CC(C3)C2C1=O)Nc1ccccn1` (centres undefined), the activation is 2.03%.
